Results filed as inconclusive are left out. The source made the active and inactive calls. How the source made its calls: active means hit-call score of the fitted dose curve at least 0.9, where 1 is the maximum; inconclusive means response in the unintended direction; inactive means score below 0.9.

Read-out in this test: ABC Transporter (ABCB11), ABCB11 (gene 8647)
Put plainly: CLD_ABCB11_6hr: CellzDirect (CLD) Gene Expression Assay for ABC Transporter (ABCB11) at 6 hours (AID 2283675).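 Further: hits raise ABCB11 mRNA level so AC50 marks induction.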 As to the method:
CLD_6hr is a cell-based, multiplexed-readout assay that uses hepatocyte, a human liver primary cell, with measurements taken at 6 hours after chemical dosing in a 96-well plate.CLD_ABCB11_6hr is one of 16 assay component(s) measured or calculated from the CLD_6hr assay. It is designed to make measurements of mRNA induction, a form of inducible reporter, as detected with chemiluminescence signals by Quantitative Nuclease Protection Assay (qNPA) technology.Data from the assay component CLD_ABCB11_6hr was analyzed at the endpoint, CLD_ABCB11_6hr, in the positive analysis fitting direction relative to DMSO as the negative control and baseline of activity. Using a type of inducible reporter, gain-of-signal activity can be used to understand changes in the reporter gene as they relate to the gene ABCB11. Furthermore, this assay endpoint can be referred to as a primary readout. To generalize the intended target to other relatable targets, this assay endpoint is annotated to the transporter intended target family, where subfamily is ABC transporter.
Human hepatocyte cultures were treated daily for two consecutive days with fresh dosing solutions containing appropriate concentrations of the 320 ToxCast chemicals (chemical identities were blinded to CellzDirect and other ToxCast collaborators), vehicle control (0.2% DMSO), and positive control inducers as summarized in Table 1. Due to the large number of treatment groups and chemicals examined, the ToxCast chemicals were divided into two groups (spanning two independent cultures of hepatocytes from separate donor preparations (Hu778: ToxCast plates 1 and 2; Hu776: ToxCast plates 3 and 4). Each preparation of human hepatocyte cultures was treated with respective vehicle control, medium only control, set of six positive controls/reference chemicals for the five hepatic receptor pathways, and a subset of eight of the ToxCast chemicals (indoxacarb, pyrithiobac-sodium, norflurazon, cyhalofop-butyl, methomyl, thiram, acetochlor, and propiconazole). These replicate data, coupled with internal replicates designed within the blinded ToxCast chemical library, provided additional data to evaluate interindividual differences between hepatocyte preparations and their potential impact on chemical profiles.Cell morphology and integrity were evaluated using phase-contrast microscopy as an indicator of hepatocyte cell health (Tyson & Green, 1987). Cultures for each treatment group (i.e., media, vehicle [0.2% DMSO], positive control inducers [multiple concentrations], and the ToxCast chemicals [multiple concentrations]) were observed and cell morphology was assessed relative to vehicle control cultures at each harvest time point (0, 6, 24, or 48 h). […] Images were evaluated at the conclusion of the study to assess changes in cell integrity and account for the effects of chemical exposure on uncharacteristic changes in concentration-dependent gene expression profiles. The results from these determinations of apparent cytotoxicity were annotated (yes/no) alongside the corresponding qNPA data for reference.At the conclusion of each treatment period, hepatocyte cultures (96-well) were washed with 1 volume of HBSS, lysed by addition of 25 ul ArrayPlate lysis buffer (HTG, Tucson, AZ), and 70 ul/well of Denaturation Oil, denatured by incubation at 95C for 10 min, and frozen at approximately -70C until analysis by nuclease protection assay (qNPA) (Roberts et al., 2007). For qNPA analysis, cell lysates were thawed at 50C for approximately 30 min, qNPA probes were added, and samples were incubated at 95C for 10 min to begin the detection process by denaturing the target RNA, dissociating the duplexes and secondary structure hybridization. At the conclusion of the hybridization period, S1 nuclease reagent was added to each sample to digest all nonprotected nucleotides at 50C for 60-90 min. […]
For `CC(C)=CC1C(C(=O)OCc2coc(Cc3ccccc3)c2)C1(C)C` (stereo not given), the outcome was inactive. With `COCC(C)N(C(=O)CCl)c1c(C)csc1C` (stereo not given) the entry was “inactive”; with `Clc1cccc(C(Cl)(Cl)Cl)n1`, “inactive”. `COP(=S)(OC)Oc1ccc([N+](=O)[O-])c(C)c1`: the result was inactive.

With `Clc1nc(Cl)nc(Nc2ccccc2Cl)n1`, the outcome was inactive. As for `C=CCOC(=O)C(C)(C)OC(=O)c1cc(-n2c(=O)cc(C(F)(F)F)n(C)c2=O)ccc1Cl`, the outcome was inactive. As to `Cc1nc(N(C)C)nc(OC(=O)N(C)C)c1C`, the compound was classed as inactive. Take `COC(=O)N(C(=O)N1CO[C@@]2(C(=O)OC)Cc3cc(Cl)ccc3C2=N1)c1ccc(OC(F)(F)F)cc1`: the compound was classed as inactive. In the case of `CCOc1nc(C(Cl)(Cl)Cl)ns1`, the call was inactive. Regarding `CC(C)N1C(=O)N(c2ccccc2)CSC1=NC(C)(C)C`, the outcome was inactive. Under `CCOc1cc(C(C)(C)C)ccc1C1COC(c2c(F)cccc2F)=N1` (stereo not given) stands “inactive”; under `CCOP(=O)(OCC)Oc1nc(Cl)c(Cl)cc1Cl`, “inactive”. With `CNC(=O)Oc1cccc2ccccc12` the entry was “inactive”.

Turning to `CS(=O)(=O)c1ccc(C(=O)C2C(=O)CCCC2=O)c([N+](=O)[O-])c1`, the outcome was inactive. On to `CCOc1nc(F)cc2nc(S(=O)(=O)Nc3c(Cl)cccc3Cl)nn12`, for which the compound was classed as inactive. Take `N#Cc1c(Cl)cccc1Cl`: the call was inactive. As to `O=C(O)c1c(Cl)ccc2cc(Cl)cnc12`, the result was inactive. Under `CC1(C)CON(Cc2ccccc2Cl)C1=O` stands “inactive”. Under `CCCC(=NOCC)C1=C(O)CC(CC(C)SCC)CC1=O` (stereo not given) stands “inactive”; under `CCNP(=S)(OC)O/C(C)=C/C(=O)OC(C)C` (stereo not given), “inactive”; under `CC1(C)CCC(=Cc2ccc(Cl)cc2)C1(O)Cn1cncn1` (stereo not given), “inactive”. With `OC(c1ccc(Cl)cc1)(c1ccc(Cl)cc1)C(Cl)(Cl)Cl` the entry was “inactive”.

`Nc1c(Cl)c(Cl)nc(C(=O)O)c1Cl`: the outcome was inactive. With `CO/N=C(/C1=NOCCO1)c1ccccc1Oc1ncnc(Oc2ccccc2Cl)c1F` the entry was “inactive”; with `COP(=S)(OC)SCn1nnc2ccccc2c1=O`, “inactive”.

As to `O=c1n(Cl)c(=O)n(Cl)c(=O)n1Cl`, the outcome was inactive.

Regarding `CCOP(=S)(OCC)Oc1nc(Cl)n(C(C)C)n1`, the compound was classed as inactive. With `COc1ccc(-c2ccccc2)cc1NNC(=O)OC(C)C` the entry was “inactive”. `O=C(Nc1ccccc1-c1ccc(Cl)cc1)c1cccnc1Cl`: the compound was classed as inactive. Turning to `CSC(=O)c1c(C(F)F)nc(C(F)(F)F)c(C(=O)SC)c1CC(C)C`, the compound was called inactive. For `COC(=O)NS(=O)(=O)c1ccc(N)cc1`, the result was inactive. With `COCc1cnc(C2=NC(C)(C(C)C)C(=O)N2)c(C(=O)O)c1` (stereo not given) the entry was “inactive”.

On to `CC(C)(C)C(=O)C(Oc1ccc(Cl)cc1)n1cncn1` (stereo not given), for which the call was inactive. With `COc1cc(Cl)c(OC)cc1Cl` the entry was “inactive”. With `COP(=O)(OC)O/C(C)=C/C(=O)N(C)C`, the call was inactive.

Turning to `CN=C=S`, the compound was called inactive. With `CS(=O)(=O)c1cc(C(F)(F)F)ccc1C(=O)c1cnoc1C1CC1` the entry was “inactive”.

In the case of `O=P(O)(O)CCCl`, the compound was classed as inactive. On to `O=C1C2CC=CCC2C(=O)N1SC(Cl)(Cl)Cl` (stereo not given), for which the outcome was inactive.

On to `COc1cc(OC)nc(NC(=O)NS(=O)(=O)c2ncccc2OCC(F)(F)F)n1`, for which the result was inactive.

Values taken from PubChem BioAssay (EPA / NIEHS).
